Our source for the composite z-score and z-score values is PubChem BioAssay.

Calls of active or inactive are those of the source.

For assay [1], the system named is Plasmodium falciparum Sir2 (PF13_0152, Sir2A). Nature of the assay: pfSir2 binders on small-molecule microarrays, primary screen, biochemical, small-molecule microarray, 635 nm fluorescence (AID 1098).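 Also: score merges spot fluorescence intensity with its signal-to-noise ratio.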 The conditions noted are these: small-molecule microarray binding, fluorescence 635 nm; higher = more signal.
Assay [2] in a line: small-molecule microarray binders of probe aDKK1, primary screen, biochemical, biotinylated probe, 635/667 nm fluorescence (AID 1099).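 Also: score merges 667nm spot fluorescence with signal to noise across triplicate slides.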 The following applies: higher = more signal.
The nature of assay [3]: small-molecule microarray binders of probe aCHRDL2, primary screen, biochemical, biotinylated probe, 635/667 nm fluorescence (AID 1100). The following applies: higher = more signal.
A short description of assay [4]: splicing luciferase reporter signal modulators, primary screen, spliceosome inhibition project, cell-based, HEK293, splice +/- reporter (AID 1101).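 Also: HEK293 cells carrying a splicing-competent luciferase reporter gene; test concentration not given here.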 The following applies: luminescence, 24 h, higher = more signal, called active from +8 up or from −8 down.
In assay [5] the target is Fibroblast growth factor 10 (Homo sapiens) (UniProt O15520). The experiment in a line: FGF10 binders on small-molecule microarrays, primary screen, biochemical, small-molecule microarray, 635 nm fluorescence (AID 1102). The following applies: FGF10 binding, fluorescence 635 nm, higher = more signal.
For assay [6], the system named is glycogen synthase kinase-3 (GSK3A per assay name; protocol says GSK3B). The experiment in a line: GSK3 binders on small-molecule microarrays, primary screen, biochemical, small-molecule microarray, 635 nm fluorescence, GSK3A (AID 1103). Also: the record names both GSK3A and GSK3B. The following applies: small-molecule microarray binding, fluorescence 635 nm; higher = more signal.
For assay [7], the target named is Epidermal growth factor receptor (Homo sapiens) (UniProt P00533). Nature of the assay: EGFR binders on small-molecule microarrays, primary screen, biochemical, small-molecule microarray, 635 nm fluorescence (AID 1104).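 Also: score merges 667 nm emission intensity with spot signal to noise over triplicate slides.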 The conditions noted are these: EGFR binding, higher = more signal.
The target of assay [8] is Follistatin-related protein 3 (Homo sapiens) (UniProt O95633). The experiment in a line: FSTL3 binders on small-molecule microarrays, primary screen, biochemical, small-molecule microarray, 635 nm fluorescence (AID 1105).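 Also: score merges emission near 667 nm and signal to noise per printed spot across three slides.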 The following applies: FSTL3 binding, higher = more signal.
The target of assay [9] is Dickkopf-related protein 1 (Homo sapiens) (UniProt O94907). Nature of the assay: DKK1 binders on small-molecule microarrays, primary screen, biochemical, small-molecule microarray, 635 nm fluorescence scan (AID 1106).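 Also: score merges emission near 667 nm with signal to noise over three replicate slides.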 The following applies: DKK1 binding, higher = more signal.
Assay [10] concerns Inhibin beta A chain (activin A). Nature of the assay: INHBA (activin A) binders on microarrays, primary screen, biochemical, small-molecule microarray, 635 nm fluorescence scan (AID 1107).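 Also: mouse activin A protein probed at 4.33 µg/mL on printed slides; score merges bound-protein fluorescence near 667 nm with spot signal-to-noise.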 The conditions noted are these: small-molecule microarray binding, higher = more signal.
Assay [11] concerns Human papillomavirus type 1a protein E7 (residues 44-93). The experiment in a line: HPV1a E7 fragment binders on microarrays, primary screen, biochemical, small-molecule microarray, residues 44-93, 635 nm fluorescence (AID 1108).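 Also: E7 fragment applied at 1 µg/mL in TBST for 1 h at 4 C; score combines spot fluorescence with its signal to noise ratio.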 The following applies: small-molecule microarray binding, fluorescence 635 nm; higher = more signal.
Assay [12] in a line: modulators of HCV replicon luciferase signal, primary screen, HCV replication inhibitor project, Huh7 cells, luciferase reporter (AID 1109).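 Also: huh7 hepatoma cells harbouring a luciferase neomycin HCV replicon reporter; luciferase luminescence as measure of HCV replicon replication; test concentration not given here.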 The following applies: 48 h, higher = more signal.
The target in assay [13] is Left-right determination factor 2 (Homo sapiens) (UniProt O00292). Nature of the assay: LEFTY2 binders on small-molecule microarrays, primary screen, biochemical, small-molecule microarray, 635 nm fluorescence scan (AID 1110). The conditions noted are these: LEFTY2 binding, higher = more signal.
Assay [14] deals with Calmodulin-1 (Homo sapiens) (UniProt P0DP23). Nature of the assay: CALM1 binders on microarrays, EGTA buffer, profiling panel, biochemical, small-molecule microarray, Cy5-labelled CALM1 (AID 1111).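 Also: labelled calmodulin applied in Tris saline Tween buffer holding calcium plus EGTA and DTT.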 The following applies: Cy5-CALM1 binding fluorescence, higher = more signal.
The target is the same in assay [15]. Nature of the assay: calcium-bound CALM1 binders on microarrays, profiling panel, artefact control for SMM control-protein annotation, biochemical, small-molecule microarray, Cy5-labelled CALM1, plus calcium (AID 1112).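 Also: score merges spot fluorescence with signal to noise from triplicate slides.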 The conditions noted are these: Cy5-CALM1 binding fluorescence, higher = more signal.
The nature of assay [16]: small-molecule microarray binders of probe aWnt5a, primary screen, biochemical, biotinylated probe, 635/667 nm fluorescence (AID 1113).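 Also: score merges 667 nm fluorescence intensity with signal-to-noise per printed feature.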 The following applies: higher = more signal.
Assay [17] in a line: small-molecule microarray binders of probe aShh, primary screen, biochemical, biotinylated probe, 635/667 nm fluorescence (AID 1114).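 Also: probe is biotin-labelled aShh protein from a stem cell growth factor screen; measures binding of labelled protein to compounds printed on the slide; score merges feature fluorescence at 667 nm with signal-to-noise.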 The following applies: higher = more signal.
A short description of assay [18]: small-molecule microarray binders of probe aNog, primary screen, biochemical, biotinylated probe, 635/667 nm fluorescence (AID 1115).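 Also: probe is biotinylated aNog protein used at 0.15 µg/mL for 1 h at 4 C; z-score combines 667 nm fluorescence of each spot with its signal to noise.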 The conditions noted are these: higher = more signal.
Assay [19] concerns the target Torsin-1A-interacting protein 1 (Homo sapiens) (UniProt Q5JTV8). The experiment in a line: LAP1 binders from COS7 cell lysate, primary screen, small-molecule microarray, 635/667 nm fluorescence (AID 1116). The conditions noted are these: COS7-hLAP1 lysate binding, 635 nm fluorescence, higher = more signal.
Assay [20] has as its target Alpha-bungarotoxin (Bungarus multicinctus) (UniProt P60615). Nature of the assay: alpha-bungarotoxin binders on microarray, profiling panel, artefact control for SMM control protein annotation, biochemical, small-molecule microarray, Alexa647 label, 635/667 nm fluorescence (AID 1117). The following applies: alpha-BTX-A647 binding fluorescence, higher = more signal.

Sequence of Dickkopf-related protein 1 (Homo sapiens) (O94907 whole entry, looked up): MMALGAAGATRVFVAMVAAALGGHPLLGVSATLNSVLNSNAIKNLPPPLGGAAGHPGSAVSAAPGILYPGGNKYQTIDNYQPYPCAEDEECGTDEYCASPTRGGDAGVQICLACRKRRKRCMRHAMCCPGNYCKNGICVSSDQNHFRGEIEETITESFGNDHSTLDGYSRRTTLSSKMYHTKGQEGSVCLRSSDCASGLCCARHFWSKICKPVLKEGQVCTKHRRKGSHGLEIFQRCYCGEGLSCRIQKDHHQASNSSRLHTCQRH
Sequence of Follistatin-related protein 3 (Homo sapiens) (O95633 whole entry, looked up): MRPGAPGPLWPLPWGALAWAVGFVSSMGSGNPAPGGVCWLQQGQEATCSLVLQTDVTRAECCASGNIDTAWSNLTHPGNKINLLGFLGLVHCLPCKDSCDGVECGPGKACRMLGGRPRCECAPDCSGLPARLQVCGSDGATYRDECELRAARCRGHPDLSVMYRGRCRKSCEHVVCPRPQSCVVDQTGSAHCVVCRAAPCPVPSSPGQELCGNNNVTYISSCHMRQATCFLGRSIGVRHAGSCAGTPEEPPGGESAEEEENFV
Sequence of Epidermal growth factor receptor (Homo sapiens) (P00533 whole entry, looked up): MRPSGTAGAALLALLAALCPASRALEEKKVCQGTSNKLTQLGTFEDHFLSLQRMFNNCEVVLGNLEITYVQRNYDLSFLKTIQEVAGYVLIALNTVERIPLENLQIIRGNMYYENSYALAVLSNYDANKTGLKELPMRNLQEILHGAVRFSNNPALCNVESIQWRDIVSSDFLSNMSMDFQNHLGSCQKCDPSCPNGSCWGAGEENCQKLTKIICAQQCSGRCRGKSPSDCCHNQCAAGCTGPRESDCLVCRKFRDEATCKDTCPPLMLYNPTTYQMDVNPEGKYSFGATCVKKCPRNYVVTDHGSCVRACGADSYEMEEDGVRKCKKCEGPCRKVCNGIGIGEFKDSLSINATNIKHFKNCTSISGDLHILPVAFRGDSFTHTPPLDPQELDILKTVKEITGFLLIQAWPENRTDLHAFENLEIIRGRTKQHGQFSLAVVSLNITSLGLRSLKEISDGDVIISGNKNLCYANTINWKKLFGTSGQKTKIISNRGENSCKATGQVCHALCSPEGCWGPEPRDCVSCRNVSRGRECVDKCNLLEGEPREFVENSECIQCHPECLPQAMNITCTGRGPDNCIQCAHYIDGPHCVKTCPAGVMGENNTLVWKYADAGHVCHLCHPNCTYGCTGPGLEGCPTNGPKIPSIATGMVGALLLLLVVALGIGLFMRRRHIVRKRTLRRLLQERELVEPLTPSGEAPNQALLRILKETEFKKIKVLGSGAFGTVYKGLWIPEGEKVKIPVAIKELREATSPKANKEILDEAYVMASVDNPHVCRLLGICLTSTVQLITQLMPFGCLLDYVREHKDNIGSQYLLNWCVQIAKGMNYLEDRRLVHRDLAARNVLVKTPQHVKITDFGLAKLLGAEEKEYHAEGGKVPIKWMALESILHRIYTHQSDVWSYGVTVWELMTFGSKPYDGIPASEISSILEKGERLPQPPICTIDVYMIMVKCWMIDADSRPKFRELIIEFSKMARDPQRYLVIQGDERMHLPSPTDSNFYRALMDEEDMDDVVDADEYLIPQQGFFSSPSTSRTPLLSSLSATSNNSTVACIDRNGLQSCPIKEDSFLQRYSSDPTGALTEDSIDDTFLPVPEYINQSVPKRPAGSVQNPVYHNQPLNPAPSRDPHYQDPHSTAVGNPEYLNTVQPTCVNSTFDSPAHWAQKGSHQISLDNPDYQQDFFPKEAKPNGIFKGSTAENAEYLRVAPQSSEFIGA
Sequence of Alpha-bungarotoxin (Bungarus multicinctus) (P60615 whole entry, looked up): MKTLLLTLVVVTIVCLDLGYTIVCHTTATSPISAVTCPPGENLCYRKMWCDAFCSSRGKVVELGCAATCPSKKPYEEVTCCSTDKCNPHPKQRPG
Sequence of Fibroblast growth factor 10 (Homo sapiens) (O15520 whole entry, looked up): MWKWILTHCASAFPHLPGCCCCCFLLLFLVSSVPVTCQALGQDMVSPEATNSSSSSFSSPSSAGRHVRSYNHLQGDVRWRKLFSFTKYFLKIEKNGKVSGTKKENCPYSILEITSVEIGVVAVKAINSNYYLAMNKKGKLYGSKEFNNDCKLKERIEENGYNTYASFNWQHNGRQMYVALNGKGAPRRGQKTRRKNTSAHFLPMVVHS
Sequence of Left-right determination factor 2 (Homo sapiens) (O00292 whole entry, looked up): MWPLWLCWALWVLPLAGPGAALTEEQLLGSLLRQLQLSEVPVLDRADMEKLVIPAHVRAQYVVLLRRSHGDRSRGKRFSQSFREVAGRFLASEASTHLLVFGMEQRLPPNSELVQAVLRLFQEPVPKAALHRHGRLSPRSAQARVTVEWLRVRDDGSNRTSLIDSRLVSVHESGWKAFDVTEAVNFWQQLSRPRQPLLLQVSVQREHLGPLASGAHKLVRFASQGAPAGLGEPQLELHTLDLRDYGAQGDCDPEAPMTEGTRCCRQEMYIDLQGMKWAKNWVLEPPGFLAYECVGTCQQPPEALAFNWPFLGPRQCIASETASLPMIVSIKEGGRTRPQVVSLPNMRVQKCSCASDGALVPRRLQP
Sequence of Torsin-1A-interacting protein 1 (Homo sapiens) (Q5JTV8 whole entry, looked up): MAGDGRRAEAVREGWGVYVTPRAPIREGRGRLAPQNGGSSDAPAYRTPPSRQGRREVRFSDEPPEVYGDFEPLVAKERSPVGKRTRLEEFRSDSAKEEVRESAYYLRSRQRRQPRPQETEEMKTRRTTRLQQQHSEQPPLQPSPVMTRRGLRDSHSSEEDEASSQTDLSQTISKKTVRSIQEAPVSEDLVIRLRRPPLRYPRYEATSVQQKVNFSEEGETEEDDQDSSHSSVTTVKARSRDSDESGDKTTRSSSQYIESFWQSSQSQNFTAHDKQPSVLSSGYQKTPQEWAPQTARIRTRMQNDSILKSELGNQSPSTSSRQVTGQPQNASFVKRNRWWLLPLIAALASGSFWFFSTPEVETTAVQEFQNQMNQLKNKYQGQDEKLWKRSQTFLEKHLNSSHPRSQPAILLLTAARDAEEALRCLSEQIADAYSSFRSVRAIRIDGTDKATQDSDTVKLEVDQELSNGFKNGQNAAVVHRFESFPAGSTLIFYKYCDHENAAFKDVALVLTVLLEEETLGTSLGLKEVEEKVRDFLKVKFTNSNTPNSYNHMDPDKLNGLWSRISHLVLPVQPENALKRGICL

As to `CC(C)=CCCC(C)=CCON=C1C[C@@H](O)[C@@H](O)[C@@H]2[C@@H]3C(=O)N(C4CCCCC4)C(=O)[C@@H]3CC[C@H]12`, the composite z-score in [1] was 0.475; in [2], -0.107; in assay [3] it was -0.304; in assay [5] it was 0.785; in assay [6], 0.701; in [7], 0.513. Further, the composite z-score was 1.11 in assay [8]; 0.873 in assay [9]; 0.644 in assay [10]; 0.684 in assay [11]; 0.594 in assay [13]; -0.432 in assay [14]. The composite z-score in assay [15] was -1.2; in [16], -0.0425; in [17], -0.0904; in [18], -0.341; in assay [19], -0.0853; in assay [20] it was 0.713. For the same molecule, the results for the z-score in [4] and in assay [12] were -0.693 (inactive) and -0.127, respectively.

With `C[C@@H]1CC[C@H]2C(=O)OC(CN3C(=O)c4ccccc4C3=O)CN2[C@H]1c1ccc(Br)cc1` (stereo not given in full), the composite z-score in [1] was 0.532; in assay [2], -0.117; in [3] it was -0.0788; in [5], 0.398; in [6], -0.0067; in [7], 0.13. Further, the composite z-score in assay [8] is -0.234; in assay [9] it was 0.383; in [10], 0.74; in assay [11], 0.901; in assay [13], 0.113; in [14] it was 1.53. The composite z-score in assay [15] was 0.772; in assay [16], -0.091; in assay [17] it was 0.111; in assay [18], 0.243; in assay [19] it was 0.419; in [20], 0.666. Moreover, the figures for the z-score in [4] and in assay [12] were 0.5 (inactive) and 0.302, respectively.

For the molecule `O=C(NN=C1C[C@@H](O)[C@@H](O)[C@@H]2[C@@H]3C(=O)N(c4ccc(F)cc4F)C(=O)[C@@H]3CC[C@H]12)OCc1ccccc1`, the composite z-score is 0.705 in assay [1]; 0.052 in assay [2]; 0.793 in [3]; 0.379 in assay [5]; 0.131 in assay [6]; -0.0295 in assay [7]. Further, the composite z-score in assay [8] was 0.385; in assay [9], -0.118; in assay [10], 0.0132; in assay [11] it was 1.35; in assay [13], 0.446; in assay [14], 0.463. Besides, the composite z-score in assay [15] is -0.235; in assay [16] it was -0.12; in assay [17], -0.0192; in [18] it was -0.406; in [19], 0.747; in assay [20], 0.555. For the same molecule, the values for the z-score in assay [4] and in assay [12] were 0.267 (inactive) and -0.642, respectively.

Turning to `CCN1C(=O)[C@H]2[C@H]3[C@H](O)[C@H](O)CC(=NOCC[C@@H]4C=C[C@H](OC(C)=O)[C@@H](COC(C)=O)O4)[C@@H]3CC[C@H]2C1=O`, the composite z-score is 0.0458 in assay [1]; -0.107 in assay [2]; -0.426 in [3]; 0.476 in [5]; 0.0008 in assay [6]; 0.498 in assay [7]. Moreover, the composite z-score in [8] was 0.38; in assay [9] it was 0.476; in assay [10], 0.079; in assay [11] it was -0.263; in assay [13], 0.736; in assay [14], -0.207. Besides, the composite z-score in [15] is -0.225; in [16] it was 0.0102; in assay [17], 0.0899; in assay [18], 0.029; in assay [19], -0.359; in assay [20], 0.391. Moreover, the z-score is -0.0787 (inactive) in assay [4] and -1.04 in assay [12].

`CCOC(=O)[C@H](CC(C)C)NC(=O)CCC1CC(OC(=O)NCCc2ccc(F)cc2)CC2(CCCC(COC(=O)NCCCN3CCCC3=O)O2)O1` (stereo not given in full): the composite z-score in assay [1] was -0.0927; in assay [2], -0.234; in [3] it was -0.509; in assay [5] it was 0.93; in assay [6] it was 0.519; in assay [7] it was 0.261. Besides, the composite z-score in [8] was 0.572; in assay [9] it was 0.946; in assay [10], -0.131; in assay [11] it was 0.681; in [13], 0.491; in [14], 0.116. Moreover, the composite z-score in [15] was -0.0004; in [16], 0.0108; in assay [17], -0.2; in assay [18], -0.451; in [19], 0.422; in assay [20], 1.54. Moreover, the z-score in [4] is 0.764 (inactive); in [12] it was -1.2.
